The source made the active and inactive calls.
Assays:
[1] = tested on: Plasmodium falciparum Sir2 (PF13_0152, Sir2A); test: pfSir2 binders on small-molecule microarrays, primary screen, biochemical, small-molecule microarray, 635 nm fluorescence (AID 1098); conditions: small-molecule microarray binding, fluorescence 635 nm; higher = more signal;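 note: score merges spot fluorescence intensity with its signal-to-noise ratio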
[2] = small-molecule microarray binders of probe aDKK1, primary screen, biochemical, biotinylated probe, 635/667 nm fluorescence (AID 1099); conditions: higher = more signal;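 note: score merges 667nm spot fluorescence with signal to noise across triplicate slides; reference of the scale not given here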
[3] = small-molecule microarray binders of probe aCHRDL2, primary screen, biochemical, biotinylated probe, 635/667 nm fluorescence (AID 1100); conditions: higher = more signal
[4] = splicing luciferase reporter signal modulators, primary screen, spliceosome inhibition project, cell-based, HEK293, splice +/- reporter (AID 1101); conditions: luminescence, 24 h, higher = more signal, called active from +8 up or from −8 down;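 note: HEK293 cells carrying a splicing-competent luciferase reporter gene; test concentration not given here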
[5] = target: Fibroblast growth factor 10 (Homo sapiens) (UniProt O15520); test: FGF10 binders on small-molecule microarrays, primary screen, biochemical, small-molecule microarray, 635 nm fluorescence (AID 1102); conditions: FGF10 binding, fluorescence 635 nm, higher = more signal
[6] = tested on: glycogen synthase kinase-3 (GSK3A per assay name; protocol says GSK3B); test: GSK3 binders on small-molecule microarrays, primary screen, biochemical, small-molecule microarray, 635 nm fluorescence, GSK3A (AID 1103); conditions: small-molecule microarray binding, fluorescence 635 nm; higher = more signal; note: the record names both GSK3A and GSK3B
[7] = target: Epidermal growth factor receptor (Homo sapiens) (UniProt P00533); test: EGFR binders on small-molecule microarrays, primary screen, biochemical, small-molecule microarray, 635 nm fluorescence (AID 1104); conditions: EGFR binding, higher = more signal;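 note: score merges 667 nm emission intensity with spot signal to noise over triplicate slides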
[8] = target: Follistatin-related protein 3 (Homo sapiens) (UniProt O95633); test: FSTL3 binders on small-molecule microarrays, primary screen, biochemical, small-molecule microarray, 635 nm fluorescence (AID 1105); conditions: FSTL3 binding, higher = more signal;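 note: score merges emission near 667 nm and signal to noise per printed spot across three slides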
[9] = target: Dickkopf-related protein 1 (Homo sapiens) (UniProt O94907); test: DKK1 binders on small-molecule microarrays, primary screen, biochemical, small-molecule microarray, 635 nm fluorescence scan (AID 1106); conditions: DKK1 binding, higher = more signal;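 note: score merges emission near 667 nm with signal to noise over three replicate slides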
[10] = tested on: Inhibin beta A chain (activin A); test: INHBA (activin A) binders on microarrays, primary screen, biochemical, small-molecule microarray, 635 nm fluorescence scan (AID 1107); conditions: small-molecule microarray binding, higher = more signal;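 note: mouse activin A protein probed at 4.33 µg/mL on printed slides; score merges bound-protein fluorescence near 667 nm with spot signal-to-noise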

Chain of Epidermal growth factor receptor (Homo sapiens) (P00533 whole entry, looked up): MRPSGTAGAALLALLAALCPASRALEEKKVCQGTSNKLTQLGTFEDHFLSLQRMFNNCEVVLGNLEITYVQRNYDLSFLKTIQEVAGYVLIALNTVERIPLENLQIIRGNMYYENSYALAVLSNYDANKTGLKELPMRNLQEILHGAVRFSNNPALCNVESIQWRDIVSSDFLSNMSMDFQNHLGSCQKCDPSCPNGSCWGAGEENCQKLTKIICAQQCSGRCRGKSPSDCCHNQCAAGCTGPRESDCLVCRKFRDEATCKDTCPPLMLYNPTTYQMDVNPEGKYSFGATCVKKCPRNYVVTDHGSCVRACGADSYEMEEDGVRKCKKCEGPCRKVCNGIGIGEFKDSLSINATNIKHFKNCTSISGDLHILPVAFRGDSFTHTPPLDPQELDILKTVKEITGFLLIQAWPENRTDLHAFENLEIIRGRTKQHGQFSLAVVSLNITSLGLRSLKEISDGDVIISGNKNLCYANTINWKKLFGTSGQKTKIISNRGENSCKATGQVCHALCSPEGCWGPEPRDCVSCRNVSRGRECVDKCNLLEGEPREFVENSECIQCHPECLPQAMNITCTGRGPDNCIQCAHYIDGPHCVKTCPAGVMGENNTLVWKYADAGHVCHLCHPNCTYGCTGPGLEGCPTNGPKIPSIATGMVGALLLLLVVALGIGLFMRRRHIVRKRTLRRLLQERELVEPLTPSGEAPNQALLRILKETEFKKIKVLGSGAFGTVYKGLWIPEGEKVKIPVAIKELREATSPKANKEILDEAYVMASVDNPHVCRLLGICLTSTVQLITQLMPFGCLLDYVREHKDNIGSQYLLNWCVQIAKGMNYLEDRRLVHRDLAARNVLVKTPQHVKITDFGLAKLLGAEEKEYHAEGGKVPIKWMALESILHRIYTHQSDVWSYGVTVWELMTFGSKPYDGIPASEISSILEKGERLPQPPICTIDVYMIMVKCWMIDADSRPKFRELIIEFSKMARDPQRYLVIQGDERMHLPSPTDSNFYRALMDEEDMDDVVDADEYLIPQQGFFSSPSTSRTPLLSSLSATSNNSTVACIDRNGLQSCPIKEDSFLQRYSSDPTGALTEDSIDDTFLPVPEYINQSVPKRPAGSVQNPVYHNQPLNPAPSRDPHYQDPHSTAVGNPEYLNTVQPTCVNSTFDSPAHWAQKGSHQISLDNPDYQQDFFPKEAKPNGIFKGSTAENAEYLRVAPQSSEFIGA
Chain of Fibroblast growth factor 10 (Homo sapiens) (O15520 whole entry, looked up): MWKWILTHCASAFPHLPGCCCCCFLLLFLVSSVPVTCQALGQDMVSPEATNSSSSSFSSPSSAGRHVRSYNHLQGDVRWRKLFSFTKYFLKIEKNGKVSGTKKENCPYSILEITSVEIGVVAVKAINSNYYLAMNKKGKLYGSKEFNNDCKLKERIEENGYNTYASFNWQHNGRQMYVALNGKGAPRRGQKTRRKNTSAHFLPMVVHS
Chain of Follistatin-related protein 3 (Homo sapiens) (O95633 whole entry, looked up): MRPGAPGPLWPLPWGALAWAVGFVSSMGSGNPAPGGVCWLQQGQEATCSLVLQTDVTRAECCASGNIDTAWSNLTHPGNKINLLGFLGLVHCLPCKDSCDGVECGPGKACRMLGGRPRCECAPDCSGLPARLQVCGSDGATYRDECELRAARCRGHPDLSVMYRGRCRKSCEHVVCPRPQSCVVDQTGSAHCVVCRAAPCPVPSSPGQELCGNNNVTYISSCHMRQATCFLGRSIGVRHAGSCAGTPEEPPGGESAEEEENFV
Chain of Dickkopf-related protein 1 (Homo sapiens) (O94907 whole entry, looked up): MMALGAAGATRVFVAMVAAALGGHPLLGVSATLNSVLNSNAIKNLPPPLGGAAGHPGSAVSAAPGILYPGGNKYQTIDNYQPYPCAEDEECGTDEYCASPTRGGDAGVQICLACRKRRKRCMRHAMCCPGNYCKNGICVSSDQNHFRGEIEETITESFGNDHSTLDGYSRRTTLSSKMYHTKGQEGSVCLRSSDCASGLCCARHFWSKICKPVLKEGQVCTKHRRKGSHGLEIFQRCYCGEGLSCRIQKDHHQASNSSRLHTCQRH

Row | Structure (SMILES) | composite z-score [1] | composite z-score [2] | composite z-score [3] | z-score [4] | composite z-score [5] | composite z-score [6] | composite z-score [7] | composite z-score [8] | composite z-score [9] | composite z-score [10]
1 | CCOC(=O)C[C@H]1[C@H](OC(=O)c2cc3ccccc3oc2=O)[C@@H](NC(=O)c2ccc(-c3ccccc3)cc2)c2cc(OCCCO)ccc2N1C(=O)Cc1ccc(OC)cc1 | 0.782 | 0.0384 | -0.037 | 0.595 (inactive) | 1.04 | 0.889 | 0.419 | 0.686 | 0.682 | 0.321
2 | CO[C@H]1O[C@H](CO)[C@@H](OC(=O)Nc2ccccc2)[C@@H]2OC(=O)[C@@H](Cc3ccccc3)C/C=C/C[C@H](Cc3ccccc3)C(=O)O[C@@H]12 | 1.46 | -0.172 | -0.0203 | 0.0457 (inactive) | 0.73 | 0.107 | -0.191 | 0.094 | 0.206 | 0.983
3 | COCCOC(=O)N1C(=O)[C@@]2(c3cc(C#CCNC(N)=O)ccc31)[C@H](c1ccccc1OCCO)N1[C@H](c3ccccc3)[C@H](c3ccccc3)OC(=O)[C@H]1[C@@H]2C(=O)N1CCCCCCC1 | 1.42 | 0.784 | 0.735 | -0.402 (inactive) | 0.739 | 1.11 | 0.5 | 1.23 | 0.557 | 1.44
4 | CC1(C)OB(/C=C\CC(OC(=O)c2ccncc2)c2ccccc2)OC1(C)C (stereo not given) | 0.398 | 1.17 | 1.47 | 0.639 (inactive) | -0.951 | -0.131 | -1.31 | -0.0031 | -1.26 | 1.75
5 | COCCCNC(=O)[C@@]1(Cc2ccccc2I)c2ccccc2C(=O)N(C2CCCCC2)[C@H]1c1ccc(CO)cc1 | 1.25 | 0.015 | 0.445 | -0.235 (inactive) | 0.973 | 0.681 | -0.0802 | 0.0553 | 0.249 | 0.123
6 | CN1C(=O)C2C=CC(C(O)c3ccc(I)cc3)N(N(c3ccccc3)c3ccccc3)C2C1=O (stereo not given) | 0.727 | -0.0078 | 0.914 | 1.19 (inactive) | -0.841 | -0.487 | -0.882 | -0.309 | -0.421 | 1.32
7 | CCCCC=C[C@@H](NC(=O)C(C)(C)C)c1ccccc1 | 0.641 | 0.715 | 0.609 | 0.41 (inactive) | 0.548 | 1.25 | 0.357 | 0.508 | 0.15 | 0.173
8 | COC(=O)[C@]1(Cc2ccccc2CN=[N+]=[N-])N=C(c2ccc(OCCCO)cc2)O[C@@H]1c1ccccc1N=[N+]=[N-] | 0.973 | -0.507 | 0.172 | -0.346 (inactive) | 0.267 | 0.135 | -0.296 | -0.332 | -0.268 | 1.08
9 | C=C(C(=O)CC[C@@H](OC(=O)c1ccccc1-c1ccccc1C(=O)O)c1cccc(OCCO)c1)C(C)C | 0.679 | -0.318 | -0.393 | 0.436 (inactive) | 1.56 | 0.133 | -0.143 | 0.441 | 0.907 | 1.06
10 | COC(=O)[C@@]1(Cc2ccccc2)[C@H]2c3cc(C(=O)N(C)C)n(Cc4nc5ccccc5[nH]4)c3C[C@H]2CN1C(=O)c1ccccc1 | 0.88 | 0.52 | 1.21 | -2.1 (inactive) | 0.742 | 0.64 | 0.226 | 0.841 | -0.416 | 0.893
11 | CN(C)CCCC[C@@H]1NC(=O)[C@H]2C[C@@H](C(=O)NCCCCCCNC(=O)CS)[C@@H](c3cccc(OCCO)c3)N2C1=O | 0.872 | 0.094 | 0.366 | 0.624 (inactive) | 0.124 | 0.846 | -0.166 | -0.606 | 0.156 | -0.364
12 | C=CCOC(=O)[C@H]1[C@@H]2C(=O)O[C@@H](c3ccccc3)[C@@H](c3ccccc3)N2[C@@H](c2ccc(OCCOC(=O)[C@@H]3C[C@@H]4C(=O)N[C@@H](Cc5ccccc5)C(=O)N4[C@@H]3c3ccc(O)cc3)cc2)[C@]12C(=O)Nc1ccc(I)cc12 | 1.5 | -0.188 | -0.381 | -0.461 (inactive) | 1.31 | 0.606 | 0.654 | 1.24 | 0.825 | 0.684
13 | Cc1ccc(S(=O)(=O)N2[C@@H](c3ccccc3)C(C(=O)O)=CC[C@H]2c2ccc(F)cc2)cc1 | -0.434 | -0.224 | 0.633 | -0.207 (inactive) | 0.876 | 1.08 | -0.882 | 0.489 | -0.757 | -1.32
14 | C=C(C)C1CN([C@H](CO)c2ccccc2)C(=O)/C1=C\c1ccccc1 (stereo not given in full) | 0.719 | -0.316 | -0.492 | -0.921 (inactive) | 0.716 | 0.22 | 0.0508 | 0.276 | 0.48 | 1.29
15 | O=C1N(Cc2ccccc2)Cc2ccccc2C[C@@]12COC(c1ccc(OCCCO)cc1)=N2 | 0.631 | 1.02 | 1.27 | 6.28 (inactive) | 0.334 | 1.27 | -0.622 | 0.288 | 0.306 | 1.4

Reference: PubChem BioAssay
